Assay results: PubChem BioAssay AID781 (Emory University Molecular Libraries Screening Center, 2007)
In all, about 220,000 compounds went through this assay and about 1,600 (0.73%) were called active. Shown is part of a subset that was picked to be rich in actives. Unmarked numbers belong to inactive results.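 The calls were made as follows: active = inhibition above about 70% (limit read from the data); inactive = the rest.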

target: 14-3-3 protein zeta/delta (Bos taurus) (UniProt P63103); assay: disruptors of 14-3-3 zeta phospho-Bad complex – biochemical, TR-FRET, bovine 14-3-3 zeta, primary screen (AID 781); conditions: TR-FRET 14-3-3zeta/Dy647-pBad peptide displacement, 1 h; at 21.7 µM; active compounds read high;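 also: 0% = full 14-3-3 plus peptide FRET controls and 100% = background without 14-3-3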
Sequence (P63103 whole entry, looked up): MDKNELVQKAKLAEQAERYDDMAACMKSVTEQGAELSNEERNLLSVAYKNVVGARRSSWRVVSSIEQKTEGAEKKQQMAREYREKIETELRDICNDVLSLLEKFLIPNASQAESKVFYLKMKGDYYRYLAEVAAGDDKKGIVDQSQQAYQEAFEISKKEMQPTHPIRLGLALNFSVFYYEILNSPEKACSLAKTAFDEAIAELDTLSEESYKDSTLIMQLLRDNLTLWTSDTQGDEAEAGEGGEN

Compound | inhibition
COc1cc(CN2CC(C)CC(C)C2)cc([N+](=O)[O-])c1O (centres undefined) | -15.1%
CNC(=S)NNC(=O)c1ccc(N(C)C)cc1 | -0.72%
COCc1cc(C)nc2sc3c(=O)n(-c4cccc5ccccc45)nnc3c12 | 5.95%
COc1ccccc1/C=C/C=N/NC(=O)CN1CCN(Cc2ccccc2)CC1 | -5.86%
O=C(CN1C(=O)NC2(CCCCCC2)C1=O)NC1CC1 | 8.5%
Brc1cccc(-c2nnc3n2CCC3)c1 | -2.99%
O=S1(=O)C=C(SCCN2CCCC2)c2ccccc21 | 71.3% (active)
N/C(=N\OC(=O)Cc1ccc([N+](=O)[O-])cc1)c1ccccn1 | -17.6%
Cc1ccc2nc3n(c(=O)c2c1)CCC3 | -3.59%
CNC(=O)NC(=O)CSc1nnc(-c2ccc(F)cc2)n1CC1CCCO1 (centres undefined) | -19.5%
COc1ccc(-n2nc(C(=O)Nc3cc(OC)c(OC)c(OC)c3)c3ccccc3c2=O)c(OC)c1 | 2.29%
COc1ccc(-c2csc(Cc3nc(O)cs3)n2)cc1 | -15.6%
C=CCn1c(N)c(C(=O)OCC(C)C)c2nc3ccccc3nc21 | 79.3% [fluorescence artefact?] (active)
CNc1ccc(NC(C)=O)cc1[N+](=O)[O-] | 5.82%
Cc1oc2nc(SCC(=O)Nc3ccc(S(N)(=O)=O)cc3)nc(NC(=O)c3ccccc3)c2c1C | -6.33%
Oc1ccc2ccccc2c1C=Nc1ccccc1 | 4.91%
Cc1nnc(SCCCCSc2nnc(C)c(=O)[nH]2)[nH]c1=O | -6.9%
Cc1cccc(NC(=S)NCCc2ccc(F)cc2)c1C | 1.39%
CN(C)N=Nc1ccc2nc[nH]c2c1 | -55.4%
COc1cccc(OC)c1OCCN1CCN(C(=O)c2ccco2)CC1 | 24.8%

Compound | inhibition
COc1ccc(C(=O)O/N=C(\N)Cc2ccc(Cl)cc2Cl)cc1OC | -16.2%
O=C(N/N=C/c1ccco1)c1csc2c1CCCC2 | -2.18%
CCC1CO/C(=C(\C(=C(Cl)Cl)N2CCOCC2)[N+](=O)[O-])N1 (centres undefined) | 93.7% (active)
CCCCOc1ccc(CON(C(C)=O)C(C)=O)cc1Cl | 3%
N/C(=N\OC(=O)Cc1ccccc1[N+](=O)[O-])c1ccc(Br)cc1 | 93.1% (active)
O=[N+]([O-])c1ccc(N=Cc2c(O)ccc3ccccc23)cc1 | 2.73%
c1ccc(COc2ccccc2CNCc2cccnc2)cc1 | 77.2% (active)
COc1ccc(-c2nc3n(c2Br)CCC3)cc1 | 73.6% (active)
NC1=NC(=O)S/C1=C\c1ccc(O)cc1 | -5.85%
Fc1ccccc1/C=N/n1c(-c2cccnc2)n[nH]c1=S | 0.38%
CCOC(=O)C1CCN(S(=O)(=O)c2cc(F)ccc2OC)CC1 | -7.19%
Cc1onc(-c2ccccc2)c1C(=O)N=C(N)c1ccc(Cl)cc1 | -6.58%
O=C(CN1CCCCC1)Nc1ccccc1Cl | -5.94%
CC(=O)Nc1ccc(OCC(=O)NCc2ccc(C)cc2)cc1 | -8.65%
COc1cccc(NC(=O)c2ccc3c(SCC(=O)O)c4c(nc3c2)CCCC4)c1 | -11.6%
N/C(=N\OC(=O)COc1ccc([N+](=O)[O-])cc1)c1ccc(Br)cc1 | 2.68%
CC(=O)Nc1ccc(S(=O)(=O)NC2(C(F)(F)F)C(=O)NC(C)=C2C#N)cc1 (centres undefined) | -3.08%
COc1cc(OC)c(OC)cc1/C=N/Nc1ncnc2c1[nH]c1ccc(C)cc12 | 94.3% (active)
N#Cc1ccc(C(c2nnnn2CCc2ccccc2)N2CCCCCC2)cc1 (centres undefined) | 4.83%
COc1ccc(-c2c(C(C)=O)c(C)nc3sc4c(=O)n(-c5ccc(C)cc5)nnc4c23)cc1 | 81.2% (active)

Compound | inhibition
N#Cc1ccc(C(=O)Nc2nc(-c3cccs3)c(C(=O)C(F)(F)F)s2)cc1 | 3.51%
Cc1ccc(OCC(=O)Nc2ccc(-c3nc4ncccc4o3)cc2)cc1 | 78.8% (active)
Cc1ccc(CN2CCN(Cc3ccc(OCCO)cc3)CC2CCO)o1 (centres undefined) | -4.12%
CC(C)Cn1c(N)c(C(=O)NCc2cccs2)c2nc3ccccc3nc21 | 6.16%
S=C(Nc1ccc2c(c1)OCO2)N1CCCC1 | -2.2%
CCOC(=O)c1c(NC(=O)c2cccs2)sc(C)c1C | 10.5%
Cc1ccc2nc(SCc3cn4c(C)cc(C)nc4n3)[nH]c2c1 | -0.6%
Cc1cccc(N2CCN(C(=O)/C=C/c3ccco3)CC2)c1C | -4.76%
COc1ccc(CC(=O)NCC(=O)N/N=C/c2cc(Br)ccc2OC)cc1 | -0.33%
O=C1CC(=O)Nc2cc(S(=O)(=O)N3CCN(c4cccc(C(F)(F)F)c4)CC3)ccc2N1 | 9.3%
COc1ccc(-n2nnc3c(=O)n(CC(=O)OCc4ccccc4)cnc32)cc1 | 7.97%
O=c1c(-c2ccccc2)coc2c(CN3CCOCC3)c(O)ccc12 | 81.7% (active)
COc1ccccc1CNCc1cccs1 | 0.7%
COc1ccc(OCc2ccc(-c3nc4ccccc4c(=O)n3N)o2)cc1 | -11.1%
CCOCN(C(=O)Cn1c(C(C)O)nc2ccccc21)c1c(C)cccc1CC (centres undefined) | -12.3%
O=C(N/N=C/c1ccc(OCc2ccccc2)cc1)c1ccc(O)cc1 | -9.63%
CN1CCN(C(CNS(=O)(=O)c2cccs2)c2cccnc2)CC1 (centres undefined) | -2.11%
COC(=O)Cc1nc2ccccc2[nH]1 | 78.5% (active)
Cc1ccc(-c2csc(-c3cc(C)on3)n2)cc1 | 0.81%
